Experimental data as given in PubChem BioAssay (NCATS).
Active and inactive are the calls of the source. Where a call stands in place of a potency, no number is given. Calls follow the shape of the dose curve; as a rule, active = well fitted cell-killing curve with a large enough effect; inconclusive = small, poorly fitted or top-dose-only effect; inactive = flat fitted curve, though single readings scatter.

Assay: Cell Viability - LYMP1-002 - Assay at 24 hr (AID 993)
Details: LYMP1-002 lymphoblastoid cells viability; series mostly up to 92.2 µM
How it was run: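 Human lymphoblastoid LYMP1-002 cells, 2500/well in complete medium, were treated with compounds for 24 h at 37 C; intracellular ATP was read by CellTiter-Glo luminescence. AC50 values came from Hill-equation fits of qHTS concentration-response data.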
Potency is read from the fitted curve at half-maximal effect.

Structure (SMILES)	Potency
Oc1ccc2cc(SSc3ccc4cc(O)ccc4c3)ccc2c1	50.1 µM (active)
Nc1ccc2cc3ccccc3cc2c1	inactive
CN(C)c1ccc(C2(c3ccc(N(C)C)cc3)OC(=O)c3cc(N(C)C)ccc32)cc1	inactive
Cc1cc(Nc2ccc(O)cc2)ccc1N	inactive
CO[C@H]1/C=C/O[C@@]2(C)Oc3c(C)c(O)c4c(O)c(c5c(c4c3C2=O)NC2(CCN(CC(C)C)CC2)N=5)=NC(=O)/C(C)=C\C=C\[C@H](C)[C@H](O)[C@@H](C)[C@@H](O)[C@@H](C)[C@H](OC(C)=O)[C@@H]1C	inactive
Cc1cc(O)c(C(C)(C)C)cc1Sc1cc(C(C)(C)C)c(O)cc1C	31.6 µM (active)
C=C(C)c1ccccc1	inactive
O=C1OC2(c3cc(Br)c(O)c(Br)c3Oc3c2cc(Br)c(O)c3Br)c2c(Cl)c(Cl)c(Cl)c(Cl)c21	inactive
c1cc(OCC2CO2)cc(OCC2CO2)c1 (centres undefined)	inactive
ClC1=C(Cl)C(Cl)(Cl)C(Cl)=C1Cl	inactive
C/C=C1\C(=O)C[C@H]2[C@@H]3CCC4=CC(=O)CC[C@]4(C)[C@H]3CC[C@]12C	inactive
CNc1ccc(O)cc1	15.8 µM (active)
CC(=O)Nc1ccc(C(=O)CCl)cc1	25.1 µM (active)
CCC(C)Nc1ccc(NC(C)CC)cc1 (centres undefined)	15.8 µM (active)
O=C=Nc1ccc(Cc2ccc(N=C=O)cc2)cc1	inactive
c1ccc2c(c1)ccc1cc3c(ccc4ccccc43)cc12	inactive
c1ccc2c(c1)-c1cccc3c1c-2cc1ccccc13	inactive
O=[N+]([O-])c1cc([N+](=O)[O-])c2ccc(S(=O)(=O)O)cc2c1O	inactive
O=Cc1ccc(Cl)c(Cl)c1	inactive
